The values below come from PubChem BioAssay AID833 (The Scripps Research Institute Molecular Screening Center, 2007).

Molecules are shown by their SMILES. The whole screen tested about 16,000 compounds, of which about 80 (0.5%) were called active. What follows is part of a selection rich in actives, with near analogues and random picks from the rest. Unmarked numbers belong to inactive results. Cut-off read from the data, not from the text of the source: active = activation above about 15%; inactive = the rest.

For this experiment, the target named is Galanin receptor type 2 (Rattus norvegicus) (UniProt O08726). The experiment can be described thus: activates the rat galanin receptor 2 (AID 833). Conditions: cell-based GALR2 agonist screen; at 10 µM; active compounds read high.
Sequence of Galanin receptor type 2 (Rattus norvegicus) (O08726 whole entry, looked up): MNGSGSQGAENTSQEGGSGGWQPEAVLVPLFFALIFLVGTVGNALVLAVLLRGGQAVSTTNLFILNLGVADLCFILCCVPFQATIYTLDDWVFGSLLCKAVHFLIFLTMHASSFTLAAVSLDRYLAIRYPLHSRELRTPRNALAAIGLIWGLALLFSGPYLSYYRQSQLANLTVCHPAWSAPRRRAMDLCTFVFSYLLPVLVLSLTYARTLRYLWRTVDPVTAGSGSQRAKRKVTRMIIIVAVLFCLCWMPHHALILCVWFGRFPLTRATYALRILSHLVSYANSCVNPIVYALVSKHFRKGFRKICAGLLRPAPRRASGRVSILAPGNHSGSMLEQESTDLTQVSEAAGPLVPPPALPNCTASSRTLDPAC
For `O=c1c(-c2nc(-c3ccc(C(F)(F)F)cc3)no2)cnc2n1CCS2`, the activation was -4.47%.

As to `CC1(C)CC(=O)C=C(N2CCOCC2)C1`, the activation was -5.82%.

Turning to `CNC(=S)Nc1cscc1S(=O)(=O)c1ccc(Cl)cc1`, the activation is -6.95%.

As to `CCOC(=O)c1c(NC(=S)NC)sc2c1CCCC2`, the activation is -0.11%.

As to `Cc1onc(-c2ccccc2)c1C(=O)Nc1ccc(/C(C#N)=C/c2ccccn2)cc1`, the activation is -2.22%.

As for `Cc1oc(C(C)(C)C)cc1C(=O)NC1Cc2ccccc2C1`, the activation is -2.8%.

Consider `CCOC(=O)Cn1cc(Cl)ccc1=O`, for which the activation is -2.49%.

Consider `CCOC(=O)CN1C(=O)/C(=C\c2ccc(C)o2)N=C1c1ccccc1`, for which the activation is -8.17%.

Regarding `O=S(=O)(O)c1ncccn1`, the activation is -6.4%.

Take `O=C(O)Cc1csc(NC(=O)CSc2nnnn2-c2ccc(O)cc2)n1`: the activation was -6.18%.

For the molecule `COC(=O)c1ccc(S(=O)(=O)NNC(=O)c2cn3cc(C(F)(F)F)cc(Cl)c3n2)n1C`, the activation is -7.71%.

Turning to `CSc1sc(C(=O)Nc2cccc(C(F)(F)F)c2)cc1S(=O)(=O)C(C)C`, the activation was -6.93%.

With `COC(=O)c1cc(OC)c(OC)cc1NC(=O)c1ccccc1C(=O)O`, the activation was 0.04%.

Consider `CCOC(=O)NC(=S)NC12CC3CC(CC(C3)C1)C2`, for which the activation was -2.11%.

On to `CCOC(=O)c1cc(CC)sc1NC(=O)c1cccnc1Oc1ccccc1`, for which the activation was -8.18%.

Take `COC(=O)/C(=C/c1ccccc1)c1ccccc1`: the activation is -1.48%.

Take `COC(=O)c1ccc(/C=C2\C(=O)Nc3ccccc32)n1-c1ccc(F)cc1`: the activation is 2.14%.

`O=C(Nc1ccc(OC(F)F)cc1)Nc1coc(-c2ccccc2)c1`: the activation was -4.63%.

In the case of `Cc1cc(S(=O)(=O)O/N=C(\N)c2snnc2C)cc(C)c1F`, the activation is -5.04%.

With `O=S(=O)(c1ccc(Cl)c(Cl)c1)N1CCc2c([nH]c3ccccc23)C1C(F)(F)F` (centres undefined), the activation is -11.8%.

As for `O=[N+]([O-])c1ccc(-c2nnnn2Cc2c(Cl)cccc2Cl)cc1`, the activation was -2.65%.

In the case of `CN(C)/C=C/C(=O)c1cc(C(C)(C)C)cc(C(C)(C)C)c1O`, the activation is -4.8%.

`N#CC(c1cc2ccccc2cn1)c1ccc2c(c1[N+](=O)[O-])C(=O)c1ccccc1C2=O` (centres undefined): the activation is -8.33%.

Regarding `Cc1cc(C)nc(NC(=S)c2ccc(NC(=O)/C=C/C(=O)O)cc2)n1`, the activation was -5.82%.

Turning to `CC(C)[C@H]1COC(c2cccc(C3=N[C@@H](C(C)C)CO3)n2)=N1`, the activation was -5.78%.

Consider `Cn1nnnc1SCC(=O)Nc1ccc(OC(F)(F)F)cc1`, for which the activation was -4.06%.

Take `O=C(CN1C(=O)/C(=C/c2ccccc2Cl)N=C1c1ccccc1)c1ccccc1`: the activation is 15.2% (active).

With `O=C(NCCO)NCCSc1ccc(F)cc1`, the activation was -4.7%.

For the molecule `CCOC(=O)C(=CNc1nc(-c2ccc(Cl)cc2)cs1)C(=O)OCC`, the activation was -6.21%.

With `CN([C@H]1CCN2CCc3ccccc3C2C1)S(C)(=O)=O` (some centres undefined), the activation is -4.21%.

For the molecule `C=C(C)c1cccc(C(C)(C)NC(=O)CC(C)=O)c1`, the activation was -4.52%.

`CC(C)(C)NC(=O)[C@@H]1C[C@@H]2CCCC[C@@H]2CN1C(=O)c1ccno1`: the activation is -7.29%.

For `O=S(=O)(CCSc1ccc(C(F)(F)F)cn1)CCSc1ccc(C(F)(F)F)cn1`, the activation was -4.73%.

Regarding `CC(=O)c1ccc(C#Cc2ccccc2)cc1`, the activation is -6.33%.

With `O=C1NCCN1CCNS(=O)(=O)c1cc(Cl)sc1Cl`, the activation was -5.62%.

For `O=C(Nc1cccnc1Oc1ncnc2cc(Cl)ccc12)c1ccc(F)cc1`, the activation was -3.54%.

Regarding `O=C(Nc1ccccc1N1CCOCC1)NC1CCN(C(=O)OCc2ccccc2)CC1`, the activation is -4.03%.

For `CCOC(=O)C/C(N)=C(\C#N)C(=O)OCC`, the activation is -2.73%.

As for `CC(C)N(C(=O)c1ccc(-c2ccccc2F)cc1)C(C)C`, the activation was -5.45%.

On to `O=C(O)c1cc(=O)[nH]c2c(Cl)cc(Cl)cc12`, for which the activation is -3.92%.

With `N#CC1(C#N)C(c2ccc(Cl)c(Cl)c2)C1(C#N)C#N`, the activation was -8.55%.

As for `Clc1ccc(C=NCc2cccnc2)c(Cl)c1`, the activation was -5.42%.

`N/C(=N\OC(=O)c1ccc([N+](=O)[O-])o1)c1ccc(OCc2ccc(Cl)cc2)c(Cl)c1`: the activation is -4.76%.

For `O=C(c1cnn(-c2ccc(Cl)cc2)n1)c1cccs1`, the activation was -6.45%.

For `COC(=O)c1ccc2snnc2c1`, the activation was -2.44%.

As to `N/C(=N\OC(=O)Nc1ccccc1)c1ccc(Oc2c(Cl)cncc2Cl)cc1`, the activation was -6.45%.

For the molecule `COc1cccc(OCc2ccccc2)c1C#N`, the activation is -5.84%.

In the case of `NS(=O)(=O)c1cc(Br)ccc1I`, the activation is -1.14%.

With `O=[N+]([O-])c1ccc(N2CCOCC2)cc1`, the activation was -0.7%.
